Laboratory results: the supplement of paper PMC6555819

system: VDR:RXRa (NR concentration 270 nM, RXRa partner concentration 90 nM); assay: PBM binding z-score (relative to random genomic background probes); higher = stronger binding; sequences stand for … in GC…GCGATTGACAGCGTAGAATGAAGG
Description: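 Protein-binding microarray (Agilent 4x180K custom design, double-stranded 60-nt probes: 5' GC cap, 34-nt variable region, 24-nt constant primer region; full probe sequence given). Purified or IVT nuclear receptor:RXRα heterodimers (3:1 NR:RXRα, mostly 270:90 nM) or homodimers were incubated for 1 h in PBS with 2% milk and no ligand, then detected with Alexa488 antibodies. Fluorescence from o1-orientation probes (~5 replicates averaged) was converted to z-scores against 500 random hg19 background probes. Variable regions are seed direct-repeat (DR0–DR5) sites, all their single-nucleotide variants and half-site ablations.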

Sequence	PBM binding z-score
CTCGAAAGGTCGTGCTCAGGTGAGTGTACCAAAC	3.44
ACAGACAGGTGAGTGAAGGTAACTCAACTGGACG	-0.232
CCGACTCGGGCAAGGTTACCATAACGCACAGCCA	-0.103
CCTAGTTCGTCAGGAGGTCACACACCGGATATGA	5.03
CGTCCAAGGTCGATGCTAGGTCAGTGAAAGCATT	2.26
CTCGAAAGGTCGATTGAGGTGAGTATACGGATAA	3.76
CTACCAATGTGAACAAGGTCGTTGATTACTATTC	3.77
CCGACTGGAGCATAAGGTTACCATAAGCCAGCCC	0.0802
CCTACTGAGCCAAGGTCATTGATCAGTCAAAGCA	3.63
CGTCCAAGGTCAGAGAGTTCAGTGAATGCCGAGT	7.65
GCAGACAGGTGAAACGCAGGTTACTCAGGGTGGC	-0.128
ATTACAGGGTCACTAGGCCAGAGTAGGTACGAAT	4.19
GCTGCTAGGTCAACTGTTGGTCAGCTAAAGCTCG	1.39
CCTCGGAGTACAGAAGGTCAGAGCTGTCCGCTTT	1.64
CGTCCAAAGTCAGCAGGTCAGTGAAAGCGACGTG	0.372
CCTCGGAGGACAACAGGAGGTCAGAGCTGCCAGA	2
AGATTGAGGTTATACGTAGATCAGGGAAGAAAGT	1.23
ATACCAAGGTGATCGTGAGATCGTTGATACTAAC	0.19
ATACCAAGGTGATCGTGAGGTCGTGGATACTAAC	2.84
TCTACTAGGTCAACGATGGTCAGCTAATCTGCTA	2.27

Sequence	PBM binding z-score
TCTTGTAGATCAACAGGAGGTTATGAAAGATCGA	0.761
CGTCAAAGTTTAACTAAGGTAACGTAAAGCACGC	0.861
CCTTACGGGTCATTCCAGGTTATAGCATCGGAGT	4.87
ACCATTAGTTGACTTAGGGCAACCGATACGACGC	0.475
TAGCCTAGGTCATGCGGGCCAGTTTAGTGTCGGC	2.97
CCTGCTTGGTCATGGTCAGCTAATCTACAGTATG	-0.22
TCATATAAGTAAATGCTAGGTGAAAGTCCGATCT	0.889
CCTACTAGGTCAATGGTCAGCTAAAGCAGCTCGC	1.45
CAGACTAGGTCACCGGAAGGTCAAAGTCCGCATG	5.78
GAAACAGGGTCAGCTAGAGGCCAGAGTATGGAAA	3.64
CCTAGTGGGTCAAGGTCACACACGCTATAGGTAC	4.64
CCGACTGGGGCATACGGTTACCATAAGCCAGCCC	-0.577
ATCTCTAGGTAAAGATAGTACAGTGAATGCAAAT	0.325
ATCGAAAGGACGTGAGGTGAGTATACAGAAAGGC	-0.301
ACTATTAGTTAACTTAGGGCAACCGATACGACGC	0.299
GGAACGAGGGCAAAGTTGATAGTATCTGTCGACG	1.21
AGTCAAAGTTCACTAGGTAACGTAAGATTCAGCT	3.83
TCTATTAGTTTAAGGGCAACCGACGAGTCCGTTT	1.61
GCTGCTAGGTCAACTCATGGTCAGCTAAAGCTCG	1.71
TCTGCCAGGTCAGTTGGTCAGCTAACGAGCTGCC	0.52
